This is part of a sample that, as a whole, favours compounds with a hit. Of some 83,000 tested, about 20% had one in any assay.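 Results are percent growth after 48 hours of single-concentration exposure. 100 means growth as in untreated cells, lower positive values show inhibition; negative values down to -100 show cell death.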 A number with no mark means an inactive call. Calls of active or inactive are those of the source. The calls were made as follows: active = growth percent below 10; inactive = the rest.

We go through 16 compounds from PubChem BioAssay (NCI).

Some test systems named below: T-47D breast; BT-549 breast; MDA-MB-435 melanoma; SW-620 colon; MCF7 breast; HCT-116 colon; HCC-2998 colon; KM12 colon.
Experiment in all cases: NCI-60 one-dose screen, 48 h (100 = growth as untreated, 0 = no growth, -100 = all killed)
Settings in all cases: 10 µM unless noted

As to `CCSc1cnnc2ccccc12`, the growth was 107% with T-47D breast; 116% in the assay on BT-549 breast; 105% in the assay with MDA-MB-435 melanoma; 113% in the assay with SW-620 colon; 108% with MCF7 breast; 106% in the assay with HCT-116 colon. The growth in the assay with HCC-2998 colon is 101%; with KM12 colon, 113%.

In the case of `Nc1cc(C(=O)O)cc(C(=O)O)c1`, the growth in the assay on T-47D breast was 97.1%; in the assay on BT-549 breast, 107%; in the assay with MDA-MB-435 melanoma it was 108%; in the assay on SW-620 colon, 110%; with MCF7 breast it was 99.8%; in the assay on HCT-116 colon it was 101%. Moreover, the results for the growth in the assay with HCC-2998 colon and with KM12 colon were 121% and 111%, respectively.

Take `NC(N)=N/N=C/c1ccc(Cl)cc1`: the growth in the assay with T-47D breast is 91.5%; in the assay on BT-549 breast, 77.4%; in the assay with MDA-MB-435 melanoma, -53.2% (active); with SW-620 colon, 24.5%; in the assay on MCF7 breast, 23.5%; in the assay on HCT-116 colon, 50.8%. Moreover, the growth was 86.8% with HCC-2998 colon and 15.5% in the assay on KM12 colon.

As for `CCN1CCN(Cc2ccc(NC(=O)Nc3ccc(-n4ccc5c(NC(=O)c6ccccc6)nccc54)cc3)cc2C(F)(F)F)CC1`, the growth in the assay with T-47D breast is 75.6%; with BT-549 breast it was 68.5%; with MDA-MB-435 melanoma, -61.5% (active); in the assay on SW-620 colon, -11.9% (active); in the assay on MCF7 breast, -90% (active); in the assay on HCT-116 colon it was -83.6% (active). Also, the growth with HCC-2998 colon was 68.3%; in the assay with KM12 colon, 14.3%.

Turning to `O=C(CCl)Nc1ccc2c(c1)C(=O)c1ccccc1C2=O`, the growth is -71% (active) in the assay on T-47D breast; -45.3% (active) in the assay on BT-549 breast; 13.1% in the assay with MDA-MB-435 melanoma; -78.6% (active) in the assay on SW-620 colon; -25% (active) in the assay with MCF7 breast; -28.6% (active) in the assay on HCT-116 colon. In addition, the growth with HCC-2998 colon was 69%; with KM12 colon, 54.9%.

As to `C#C[C@]1(O)CC[C@H]2[C@@H]3CC=C4c5sc(-c6cccc(Br)c6)nc5CC[C@]4(C)[C@H]3CC[C@@]21C`, the growth is 80.6% in the assay with T-47D breast; 87.3% in the assay with BT-549 breast; 91.7% in the assay on MDA-MB-435 melanoma; 87.9% with SW-620 colon; 55.3% in the assay with MCF7 breast; 83.6% in the assay with HCT-116 colon. The growth is 85.1% in the assay on HCC-2998 colon and 63.8% in the assay with KM12 colon.

`CCCCn1cnc2c(SCc3ccc([N+](=O)[O-])cc3)nc(N)nc21`: the growth in the assay with T-47D breast was 80%; in the assay with BT-549 breast it was 90.4%; with MDA-MB-435 melanoma it was 98%; with SW-620 colon, 109%; with MCF7 breast it was 91.2%; with HCT-116 colon it was 92.5%. Besides, the results for the growth with HCC-2998 colon and in the assay on KM12 colon were 90.7% and 97.9%, respectively.

Turning to `c1ccc2c(N=NSc3ncnc4nc[nH]c34)c3ccccc3nc2c1`, the growth in the assay on T-47D breast is -23.7% (active); in the assay with BT-549 breast it was 27.9%; in the assay with MDA-MB-435 melanoma, 5.09% (active); in the assay with SW-620 colon, -27.6% (active); in the assay on MCF7 breast it was -27.7% (active); in the assay on HCT-116 colon, -33.7% (active). Moreover, the results for the growth in the assay with HCC-2998 colon and in the assay with KM12 colon were 6.89% (active) and 9.38% (active), respectively.

On to `Cn1cnc([N+](=O)[O-])c1S(=O)(=O)Oc1cccc2ccccc12`, for which the growth in the assay on T-47D breast was -30.9% (active); with BT-549 breast, 99.9%; with MDA-MB-435 melanoma, 67.9%; with SW-620 colon, 7.26% (active); with MCF7 breast it was 44.8%; in the assay with HCT-116 colon, 17.8%. In addition, the growth in the assay on HCC-2998 colon was 88.7%; with KM12 colon, 88.9%.

Regarding `O=C(c1ccc(OCCN2CCCCC2)cc1)c1c(-c2ccc(O)cc2)sc2cc(O)ccc12`, the growth in the assay on T-47D breast was 65.5%; in the assay with BT-549 breast, 66.4%; in the assay on MDA-MB-435 melanoma it was 90.5%; in the assay with SW-620 colon it was 98.2%; in the assay with MCF7 breast it was 31.9%; in the assay on HCT-116 colon, 76.2%. Besides, the growth in the assay with HCC-2998 colon and with KM12 colon was 103% throughout.

Turning to `C=C1C(=O)O[C@H]2[C@H]1CC/C(COC(=O)NCc1cccc(OC)c1)=C\CC[C@@]1(C)O[C@@H]21`, the growth was 11.9% in the assay on T-47D breast; 16.6% in the assay on BT-549 breast; 45.5% in the assay on MDA-MB-435 melanoma; -35.4% (active) in the assay on SW-620 colon; 8.22% (active) in the assay on MCF7 breast; -70.9% (active) in the assay on HCT-116 colon. Besides, the values for the growth with HCC-2998 colon and in the assay on KM12 colon were 81.6% and 88%, respectively.

With `COc1ccccc1/C=N\Nc1ccc([N+](=O)[O-])cn1`, the growth in the assay with T-47D breast was 94.8%; in the assay on BT-549 breast it was 101%; in the assay on MDA-MB-435 melanoma it was 104%; in the assay on SW-620 colon it was 124%; in the assay on MCF7 breast, 96.2%; in the assay on HCT-116 colon, 96.5%. For the same compound, the growth was 100% with HCC-2998 colon and 106% with KM12 colon.

For the compound `CNC(=O)c1c(NC(=O)c2ccc(C(C)C)cc2)sc2c1CCC(=O)C2`, the growth with T-47D breast is -36.6% (active); in the assay with BT-549 breast it was -11.2% (active); with MDA-MB-435 melanoma it was 9.66% (active); in the assay with SW-620 colon, -35.5% (active); in the assay on MCF7 breast, 0.569% (active); in the assay with HCT-116 colon, -31.2% (active). Also, the growth was -55.3% (active) in the assay on HCC-2998 colon and -17.9% (active) with KM12 colon.

Turning to `c1csc(-c2cnc3nonc3n2)c1`, the growth in the assay on T-47D breast is 45.9%; with BT-549 breast, 87.3%; with MDA-MB-435 melanoma, 98.6%; in the assay with SW-620 colon, 99.7%; in the assay with MCF7 breast, 61.3%; in the assay on HCT-116 colon it was 66.6%. In addition, the growth in the assay on HCC-2998 colon is 112%; with KM12 colon, 91.5%.

Regarding `C=CCN1C(=O)/C(=c2\sc3n(c2=O)C2C(NN=3)N(CC)C(=O)N2CC)c2ccccc21` (stereo not drawn), the growth is 57.6% with T-47D breast; 25% with BT-549 breast; -30.2% (active) in the assay with MDA-MB-435 melanoma; 30.9% with SW-620 colon; 16.6% in the assay with MCF7 breast; 10.7% in the assay on HCT-116 colon. Further, the growth was 4.46% (active) with HCC-2998 colon and 20.1% with KM12 colon.

`COc1ccc(-c2cc(C(=O)Nc3ccc(C)cc3)nc3[nH]c(=O)sc23)cc1`: the growth was 58.7% in the assay with T-47D breast; 75.9% with BT-549 breast; 65.5% in the assay on MDA-MB-435 melanoma; 77.2% in the assay with SW-620 colon; 71.6% with MCF7 breast; 66.2% in the assay on HCT-116 colon. Moreover, the growth with HCC-2998 colon was 76.7%; in the assay with KM12 colon, 67.4%.
